# Measurements from PubChem BioAssay AID602247 (The Scripps Research Institute Molecular Screening Center, 2012).
# In all, about 360,000 compounds went through this assay and about 80 (0.02%) were called active. Shown is part of a subset that was picked to be rich in actives. A number with no mark means an inactive call.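 How the source made its calls: active means activation above the run cutoff, the mean activation of all test compounds plus 3 SD (cut at about 40% in these data); inactive means the rest.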
# Experiment: ATP EC20 calcium response enhancers, parental CHO-K1 – cell-based, Fluo-8 calcium fluorescence, full deck, 1536-well, counter-screen for M1 PAM project, primary screen (AID 602247);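 further: peak over basal fluorescence ratio in a 140 s read after ATP addition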
# Conditions: parental CHO-K1, ATP EC20, Fluo-8 calcium fluorescence; at 3 µM; active compounds read high; 0% at ATP EC20, 100% at ATP max
row,SMILES,activation
1,COc1ccc(S(=O)(=O)N2CCOCC2)cc1NC(=O)CSc1ncnc2ccccc12,-10.6%
2,CCOc1ccc(S(=O)(=O)N(CC(=O)O)c2ccccc2)cc1,12.9%
3,O=C(CN1CCN(C(=S)NC2CCCC2)CC1)Nc1ccc(Oc2ccccc2)cc1,-1.33%
4,Cc1ccc(C(C)C)c(OCCSc2nc3ccccc3n2CC(=O)O)c1,1.93%
5,CN[C@H](C(=O)NC[C@H]1O[C@@H](n2cnc3c(N)ncnc32)[C@H](O)[C@@H]1O)[C@@H](C)OCc1ccccc1,11.7%
6,CCC(=O)c1ccc(OCC(=O)N(CC)CC2COc3ccccc3O2)cc1 (centres undefined),15.6%
7,CCC(C(=O)Nc1ccc(C(C)C)cc1)c1ccccc1 (centres undefined),7.1%
8,S=C(Nc1ccc2c(c1)OCO2)N1CCCC1,12.1%
9,Cc1ccc2nc(NC(=O)C3CSC4(C)CCC(=O)N34)sc2c1 (centres undefined),-12.5%
10,Cc1ccc(NC(=S)Nc2ncccc2C)c(C)c1,14.7%
11,CN(C)/C=C(\C#N)C(=O)c1cccnc1Oc1ccc(F)cc1F,13.9%
12,CC(=O)NC1C(Oc2ccc(C)cc2)OC2COC(c3ccco3)OC2C1O (centres undefined),-5.49%
13,CC(NC(=O)COc1cccnc1[N+](=O)[O-])c1ccc(Cl)cc1Cl (centres undefined),-1.02%
14,CCOc1ccccc1-c1cc(C(=O)N/N=C(\C)c2cccnc2)c2ccccc2n1,15.1%
15,CCC(C)NC(=O)C1CCC(=O)N1Cc1ccc(C)cc1 (centres undefined),19.6%
16,Cc1c(Br)c([N+](=O)[O-])nn1C(C)C(=O)Nc1nccs1 (centres undefined),3.45%
17,Cc1ccc(NS(=O)(=O)c2c(C)[nH]c(=O)[nH]c2=O)cc1C,7.33%
18,CC(C)C(=O)N1CC(=O)Nc2ccc(F)cc2C1c1ccc(F)cc1 (centres undefined),3.77%
19,Cc1ccc(NC(=O)NC(=O)N(C2CCCCC2)S(=O)(=O)c2ccccc2)cc1,15.3%
20,Cc1cc(C(=O)CC#N)c(C)n1CC(F)(F)F,13.3%

row,SMILES,activation
1,Cc1cc(C)cc(NC(=O)COC(=O)c2cc(C)oc2C)c1,9.08%
2,Cc1nc2ccccn2c(=O)c1NC(=O)c1ccc(Br)o1,7.36%
3,COc1ccc(NC(=O)CNc2cc(S(=O)(=O)N3CCOCC3)ccc2N2CCOCC2)c(OC)c1,9.94%
4,Cc1cccc(CC2(O)C(=O)Nc3ccccc32)n1 (centres undefined),12.3%
5,Nc1nc(O)c(CC(=O)O)s1,1.33%
6,CC(CC(=O)N1CCN(S(=O)(=O)c2ccccc2)CC1)n1cncn1 (centres undefined),23.5%
7,O[C@H]1C[C@H](c2ccc(Cl)cc2)N(Cc2cccs2)C[C@@H]1n1cc(C2CC2)nn1,47.2% (active)
8,COCCNC(=O)CSc1nc2c(n1-c1ccccc1)CCCC2,10.3%
9,COc1cccc(-c2nc3n(n2)C(c2ccccc2Cl)C(C(N)=O)=C(C)N3)c1 (centres undefined),3.28%
10,O=C(OCC(=O)N1CCCCCC1)c1ccc(Cl)nc1,21.8%
11,CCn1c(O)c(N=NC2=NC(=O)CS2)c2cc(C)ccc21,-3.3%
12,CCn1nc(C)c(/C=N/NC(=O)Cc2ccc(Cl)cc2)c1C,10.4%
13,Cc1cccc(N2C(=O)C3C(c4ccccc4)OC4(C(=O)c5ccccc5C4=O)C3C2=O)c1 (centres undefined),10.9%
14,CCOC(=O)c1sc(N)c(C#N)c1COC(=O)C1=COCCO1,-16.5%
15,O=C(OC1CCOC1=O)c1ccc(-c2nc3ccccc3s2)s1 (centres undefined),10.6%
16,O=C(NNS(=O)(=O)c1ccc([N+](=O)[O-])cc1)C1CCCCC1,-9.25%
17,CCCCN(C(=O)c1cccc(N2C(=O)c3ccccc3C2=O)c1)c1c(N)n(CCCC)c(=O)[nH]c1=O,11.7%
18,O=C(Nc1ccc(Br)cc1)c1cccc(NC(=O)C2C3CC4OC(=O)C2C4C3)c1 (centres undefined),9.66%
19,CCn1c(SCC(=O)Nc2ccc(OC)c(OC)c2)nnc1-c1c[nH]c2ccccc12,22.7%
20,COc1cc(C(=O)OC(C)C(=O)NCC2CCCCC2)cc(NC(=O)c2ccco2)c1OC (centres undefined),7.38%

row,SMILES,activation
1,CCC1CCCCN1C(=S)Nc1ccc(SC(F)F)cc1 (centres undefined),3.06%
2,CC(=O)Nc1ccc(NC(=O)C2CCCN2S(=O)(=O)c2cccc(C(F)(F)F)c2)cc1 (centres undefined),-6.05%
3,CC(C)COc1ccc(C(=O)OCC(=O)NCCC2=CCCCC2)cc1,0.12%
4,CC(C)(C)c1ccc(/C=C2\Oc3c(ccc(O)c3CN3CCN(CCO)CC3)C2=O)cc1,4.37%
5,Cc1ccc(C2NC(=S)NC3=C2N2CCC3CC2)cc1 (centres undefined),12.6%
6,COc1ccc(OC)c(S(=O)(=O)N2CCCC(C(=O)NCCc3ccccc3)C2)c1 (centres undefined),-2.03%
7,CN1CCN(c2cc(=O)n(-c3ccc(Cl)cc3)c(=O)[nH]2)CC1,1.64%
8,COc1cc(CNc2ncn[nH]2)ccc1OCc1ccccc1C,-0.62%
9,Cc1nc(C(F)(F)F)ccc1C(=O)N1CCC1(C)C(=O)NS(=O)(=O)c1ccccc1Cl (centres undefined),11.4%
10,CCc1ccc(OCC(=O)NCC(c2ccc(Cl)cc2)N2CCCCC2)cc1 (centres undefined),11%
11,O=C(CN1C(=O)c2ccc([N+](=O)[O-])cc2C1=O)Nc1nnc(C2CC2)s1,1.72%
12,CCCNC(=S)N1CCCC(c2nc3ccccc3[nH]2)C1 (centres undefined),14.2%
13,COc1cc(OC)cc(C(=O)NNC(=O)CNC(=O)c2ccc(Br)o2)c1,-26.2%
14,CC(=O)Nc1ccc(NC(=O)CSCc2cnn(-c3ccccc3)c2-n2cccc2)cc1,1.5%
15,COc1ccc(S(=O)(=O)N2CN(CCc3ccc(OC)c(OC)c3)c3nc4ccccc4nc32)cc1,1.88%
16,CC(C)NC(=O)c1ccccc1S(=O)c1ccccc1C#N (centres undefined),0.52%
17,O=C(Nc1ccc(Br)cc1F)C1CC(=O)N(C2CCCCC2)C1 (centres undefined),9.78%
18,NC(=O)C1CCN(Cc2nc3c(Br)cc(Br)cc3c(=O)[nH]2)CC1,8.89%
19,Cc1ccc(/C=C2\CCn3c2nc2cc(C(=O)O)ccc2c3=O)c(C)c1,17.1%
